# Sampled rows, rich in hits. Any-hit rate of the full collection: about 5%.
# Caspase-1 inhib: caspase-1 (human) inhibition, allosteric or competitive. P29466. Caspase-1 enzyme, Ac-WEHD-AFC fluorogenic rate. Potency, µM (series often up to 57.5 µM), actives largely listed as inhibitors. 75,000 compounds, 0.03% hits. AID 900
# Caspase-7 inhib: allosteric or competitive inhibitors of human caspase-7; P55210; recombinant caspase-7, Ac-DEVD-AFC fluorescence rate; Potency, µM (titrated, usually from 57.5 µM), actives largely listed as inhibitors; 75,000 compounds, 0.02% hits; active = well fitted inhibition curve with a large enough effect in the main read-out, with a control signal flat, not every such curve was filed as active; inconclusive = small, poorly fitted or top-dose-only effect, or a change in a side signal
# TSHR agonist: TSH receptor (human) agonism; P16473; HEK293-CNG-TSHR cells (CNG channel as cAMP sensor), membrane potential dye, cAMP; Potency, µM (titrated, usually from 57.1 µM), hits mostly activators; 73,000 compounds, 0.48% hits; AID 926; active = well fitted activation curve with a large enough effect in the main read-out, with a control signal flat, not every such curve was filed as active; inconclusive = small, poorly fitted or top-dose-only effect, or a change in a side signal; inactive = no such curve, though single readings can be large or run the other way; reference of the percent scale not stated here;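 also: the control signal comes from parental cells without the receptor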
#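 HEK 293 cells stably expressing TSHR and a cAMP-gated CNG channel; parental CNG-only cells as counterscreen. Cells preloaded 60 min with membrane potential dye plus 100 uM RO 20-1724, then compound 30 min; fluorescence read at 590 nm.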
# HEK293 cAMP ctrl: parental HEK293 cAMP activation (counter-screen). 73,000 compounds, 2.5% hits. AID 938. parental HEK293 CNG cAMP sensor, membrane potential fluorescence. Potency, µM (doses to about 57.1 µM), actives largely listed as activators; also: nearly all actives have a fitted effect of over 55% in size
#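 Parental HEK 293 cells stably expressing a modified CNG channel (no TSHR) report cAMP rise as membrane depolarization. Membrane potential dye with 100 uM RO 20-1724 was loaded for 60 min at room temperature, then compound added for 30 min; fluorescence read at 590 nm.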
# USP2a inh: USP2a (human) protease inhibition; O75604; USP2a enzymatic assay, qHTS inhibition; Potency, µM (series often up to 38.3 µM), actives largely listed as inhibitors; 60,000 compounds, 0.1% hits; also: nearly all actives have a fitted effect of over 60% in size
#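 20 nM USP2 core + cpd, 30 min RT; add 20 nM Ub-PLA2/20 uM NBD C6-HPC; read Ex460/Em535 at 0 h and 2.5 h. Normalized to NEM; qHTS curve fit/classification.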
# CRE-bla Fsk: modulators of forskolin-stimulated CRE signaling in CHO cells; CHO CRE-bla reporter (cAMP response element driving beta-lactamase), forskolin EC10, beta-lactamase ratio; Potency, µM (series often up to 38.2 µM), actives largely listed as activators; 71,000 compounds, 2.5% hits; AID 662; active = well fitted activation curve with a large enough effect in the signal ratio, with a control signal flat, not every such curve was filed as active; inconclusive = small, poorly fitted or top-dose-only effect, or effect the other way, or a change in a side signal; the % refers to the signal ratio
#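 CRE-bla CHO reporter cells treated with compound titration plus EC10 NKH 477 (water-soluble forskolin), incubated 3 h at 37 °C; CCF4 loading 2 h at room temperature, 460/530 nm emission ratio read, AC50 values derived for positive or negative modulators.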
# A number is an active result; n = inactive; u = inconclusive; x = not tested or not shown; [ ] = another dose, or the depositor's remark. Unless noted, calls follow the shape of the dose curve; as a rule, active = well fitted curve in the direction sought with a large enough effect; inconclusive = small, poorly fitted or top-dose-only effect, or another doubt; inactive = no such curve, though single readings can be large; an effect the other way counts as inactive or inconclusive.
SMILES,Caspase-1 inhib,Caspase-7 inhib,TSHR agonist,HEK293 cAMP ctrl,USP2a inh,CRE-bla Fsk
COc1cccc(-c2csc3nnc(SCC(=O)c4ccc(NC(C)=O)cc4)n23)c1,n,n,n,n,n,n
COc1ccc(-c2nc3cnc(N4CCOCC4)nc3n(-c3ccc(OC)cc3)c2=O)cc1,x,u,n,n,n,u
COc1cc(-c2nc(-c3cccc(C)c3)no2)cc(OC)c1OC,n,n,x,n[11.4 µM],n[7.66 µM],0.794µM
CCCCn1c(CN2C(=O)c3ccccc3C2=O)nc2ccccc2c1=O,n,n,20µM,n,n,n
OC[C@@H](O)[C@@H](O)[C@@H](O)[C@@H](O)c1nc2ccc(Cl)cc2[nH]1,n[11.5 µM],n[11.5 µM],n[11.4 µM],n[11.4 µM],x,n[7.6 µM]
CN(C)c1ncc2nc(-c3cccs3)c(=O)n(C[C@H]3CCCO3)c2n1,x,u,n,n,n,1.58µM
CCOC(=O)c1c(C)[nH]c2cc(Br)c(O)cc12,n,n,n,n,n,10µM
Fc1cccc(Cl)c1-c1nnc2ccc(N3CCOCC3)nn12,n,n,n,n,n,13µM
COc1ccc(C)cc1NC(=O)CSc1nnc(-c2ccc(C)cc2)o1,n,n,u,u,x,n
COc1ccc(Oc2nc(C)nc3c2oc2ccccc23)cc1,n,n,u,25.1µM,n,u
COc1ccc(O[C@H]2C=C[C@@H](c3ccccc3)O[C@H]2COC(=O)N2CCCCC2)cc1,n[11.5 µM],n[11.5 µM],n[11.4 µM],n[11.4 µM],x,x
CCn1c2ccccc2c2nnc(SCc3ccccc3)nc21,n,n,x,n,x,3.16µM
C=Cc1ccc([C@H]2N[C@@H](C(=O)O)CC[C@@H]2C)cc1,n[11.5 µM],n[11.5 µM],n[11.4 µM],n[11.4 µM],x,x
CN(C)CCCn1cnc2cc(Cl)c(Cl)cc21,n[11.5 µM],n[11.5 µM],n[11.4 µM],n[11.4 µM],x,n[7.6 µM]
NS(=O)(=O)c1ccc(N=Nc2ncccc2O)cc1,n[11.5 µM],n[11.5 µM],n[11.4 µM],n[11.4 µM],x,n[7.6 µM]
CCCCNc1nc(C)nc2c1nc(-c1ccccc1)n2CCN(C)C,n,n,u,25µM,x,u
COc1ccccc1CNc1nc(-c2ccoc2)nc2ccccc12,n,n,u,u,n,n
COc1ccc2c(=O)c3c(=O)n(Cc4ccco4)c(-c4ccc(C)cc4)nc3oc2c1,n,n,n,n,n,u
CCOc1ccc(-n2c(SCc3nc(-c4cccs4)no3)nnc2-c2ccncc2)cc1,n,n,u,3.2µM,n,u
O=C(O)C[C@H]1OCC=C2C[N@@+]3([O-])CC[C@]45c6ccccc6N[C@@H]4[C@@H]1[C@H]2C[C@H]53,n[11.5 µM],n[11.5 µM],n[11.4 µM],n[11.4 µM],x,n[7.6 µM]
CS(=O)(=O)Nc1cccc(-c2nc(Nc3ccccc3)c3ccccc3n2)c1,n,n,x,n,n,u
S=C(Nc1ccc2cn[nH]c2c1)Nc1ccc2cn[nH]c2c1,n[11.5 µM],n[11.5 µM],n[11.4 µM],n[11.4 µM],x,n[7.6 µM]
CC(NC(=O)c1ccccc1)(C(=O)O)C(=O)O,n[11.5 µM],n[11.5 µM],n[11.4 µM],n[11.4 µM],x,n[7.6 µM]
CC=C(Cl)Cl,n,n,u,u,x,n
CS(=O)(=O)Nc1cccc(-c2nc(Nc3ccncc3)c3ccccc3n2)c1,n,n,n,n,n,6.31µM
SMILES,Caspase-1 inhib,Caspase-7 inhib,TSHR agonist,HEK293 cAMP ctrl,USP2a inh,CRE-bla Fsk
C[C@H](CO)NC(=O)[C@@H]1C[C@H]1[C@@H](NP(=O)(c1ccccc1)c1ccccc1)c1ccccc1,n,n,u,16µM,x,n
Cc1cc(-c2ccc(Cl)cc2)n2nc(N)nc2n1,n,n,n,n,n,13µM
O=C(O)C[C@H](Cc1ccc2c(c1)OCO2)C(=O)O,n[11.5 µM],n[11.5 µM],n[11.4 µM],n[11.4 µM],x,n[7.6 µM]
CCNc1nc(N)nc(Oc2ccc(OCCOc3ccc(Cl)cc3Cl)nn2)n1,n,n,n,n,n,6.3µM
CCc1nc(SCc2ccccn2)c2c(=O)n(C)c(=O)n(C)c2n1,n,n,n[11.4 µM],n,x,2.5µM
CCN1C(=O)[C@H]2[C@H]3[C@H](O)[C@H](O)C/C(=N/OCC(C)C)[C@H]3CC[C@@H]2C1=O,n[11.5 µM],n[11.5 µM],n[11.4 µM],n[11.4 µM],x,x
CN1CCN(c2ncc3nc(-c4cn(C)c5ccccc45)c(=O)n(-c4ccccc4)c3n2)CC1,x,u,n,n,n,u

# Screens deposited in PubChem BioAssay by National Center for Advancing Translational Sciences (NCATS).
